Measurements published in PubChem BioAssay (NCI).
Where “and” joins values, the source holds several entries; their conditions need not be identical. Identical values can stand only once. The panel holds about 79,000 compounds, 15% with a hit somewhere; the sample as a whole holds those more often. Calls of active or inactive are those of the source. No stated cut-off is given here; in the data, active means growth inhibition above about 70%; inactive means the rest.

Columns and labels:
[1] = NCI Yeast Anticancer Drug Screen. Data for the rad50 strain (AID 155);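 further: 0% = growth of vehicle-only cultures of the same strain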; conditions: S. cerevisiae rad50 strain growth inhibition, hits give high values; at 50.0 µM unless noted
How it was run: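 Vehicle-treated cultures provide the reference for the growth inhibition reported for compound-exposed, repair-deficient yeast.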

[2] = NCI Yeast Anticancer Drug Screen. Data for the mec2-1 strain (AID 157); conditions: S. cerevisiae mec2-1 strain, hits give high values; at 50.0 µM unless noted
How it was run: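 Test agents were screened against the mec2-1 yeast strain, with defined DNA repair or cell cycle alteration. Growth was scored as inhibition against vehicle-only controls.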

[3] = NCI Yeast Anticancer Drug Screen. Data for the sgs1 mgt1 strain (AID 161);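 further: 0% = growth of cultures given vehicle only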; conditions: S. cerevisiae sgs1 mgt1 strain, hits give high values; at 50.0 µM unless noted
How it was run: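 Genetically altered yeast, compound exposure, growth inhibition relative to vehicle.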

[4] = NCI Yeast Anticancer Drug Screen. Data for the cln2 rad14 strain (AID 165);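 further: 0% = growth equal to vehicle treated cultures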; conditions: S. cerevisiae cln2 rad14 strain, hits give high values; at 50.0 µM unless noted
How it was run: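 Growth of compound-exposed yeast (cln2 rad14 genotype) measured and expressed as inhibition relative to vehicle.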

[5] = NCI Yeast Anticancer Drug Screen. Data for the bub3 strain (AID 167); conditions: S. cerevisiae bub3 mutant strain, hits give high values; at 50.0 µM unless noted
How it was run: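 Mutant yeast screening strain plus compound; vehicle-treated cultures serve as the 0% inhibition reference.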

[6] = NCI Yeast Anticancer Drug Screen. Data for the mlh1 rad18 strain (AID 175); conditions: S. cerevisiae mlh1 rad18 strain growth inhibition, hits give high values; at 50.0 µM unless noted
How it was run: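 In this whole-cell yeast screen, a strain with altered DNA damage repair is challenged with compound, and its growth is measured against matched vehicle-treated controls.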

Measured: growth inhibition

CCOC(CN)(OCC)c1ccncc1
inactive: [1] 10.9% | [2] 14.2% | [3] 8.65% | [4] -27.1% | [5] 11.2% | [6] -0.05%

CCOC(=O)C(CCc1ccccc1)C(C)=O (stereo unspecified)
inactive: [1] -0.75% | [2] -7.95% | [3] -0.25% | [4] 40.5% | [5] 2.45% | [6] -11.8%

CCCCCC(=O)OC(c1ccc(Cl)cc1)c1ccc(Cl)cc1
inactive: [1] -5.2% | [2] -26.2% | [3] 5.5% | [4] 12.6% | [5] 26.8% | [6] 5.3%

CC(=O)NCC(=O)c1ccc([N+](=O)[O-])cc1
inactive: [1] 16.6% and -14.7% | [2] -16.3% and -24.1% | [3] 13% and -0.95% | [4] -0.2% and 6.65% | [5] -6.95% and -17.6% | [6] 29.8% and -1.7%

COc1ccc(C2OC3=C(Nc4ccccc4N3)C2=O)cc1 (stereo unspecified)
inactive: [1] 19.5% | [2] 5.8% | [3] 27.4% | [4] 14.1% | [5] -14.3% | [6] 46.2%

COC1C(O)C(n2ncc3c(SC)nc(SC)nc32)OC1C(O)CO (stereo unspecified)
inactive: [1] 16.3% | [2] -3.95% | [3] -16.2% | [4] 8.95% | [5] -4% | [6] 14.4%

Cc1cc[nH]c(=O)c1[N+](=O)[O-]
inactive: [1] -12.3% | [2] -10.8% | [3] -2.85% | [4] -25.7% | [5] -9.65% | [6] 2.65%

COC(=O)c1ccccc1-c1ccccc1C(=O)O
inactive: [1] 1.2% | [2] -3.35% | [3] -5.45% | [4] -13.8% | [5] 8.3% | [6] -1.7%

c1ccc2nn(C3CCCO3)nc2c1 (stereo unspecified)
inactive: [1] 0.75% | [2] -16.5% | [3] -21.9% | [4] -29.4% | [5] 3.15% | [6] -43.5%

C=CCOCn1cnc2c(N)ncnc21
inactive: [1] -35.9% | [2] -59.9% | [3] -24.1% | [4] -0.6% | [5] -11.3% | [6] -36%

CCOC(=O)c1sc(N)nc1N1CCCC1
inactive: [1] 1.65% | [2] -23.9% | [3] -9.65% | [4] 10.1% | [5] 7% | [6] -2.25%

CC(=O)Nc1cccc(N=Cc2ccc(N(CCOS(C)(=O)=O)CCOS(C)(=O)=O)cc2C)c1
inactive: [3] 40.4% | [4] 22.9% | [5] 13.8%
active: [1] 73.8% | [2] 70.5% | [6] 93.2%

O=[N+]([O-])c1ncccc1O
inactive: [1] 12.2% | [2] -2.75% | [3] -4.5% | [4] 9.35% | [5] 12% | [6] 15.9%

C=C1CC(C)(COc2ccc3ccc(=O)oc3c2)OC1=O (stereo unspecified)
inactive: [1] 24.4% | [2] 15.4% | [3] 49% | [4] 37.5% | [5] 17.6% | [6] 41%

N#C/C(=C\c1cccc2ccccc12)c1ccc(Cl)cc1
inactive: [1] -11.8% | [2] -12.9% | [3] -6.65% | [4] -13.7% | [5] -2.6% | [6] -1.85%

CN(C)CCN1CC2Cc3ccccc3C1c1ccccc12 (stereo unspecified)
inactive: [1] 24.1% | [2] -6.5% | [3] -3.5% | [4] 28.9% | [5] 43.4% | [6] 9.1%

Cc1c(N(C)CN(C)c2c(C)n(C)n(-c3ccccc3)c2=O)c(=O)n(-c2ccccc2)n1C
inactive: [1] -13.2% | [2] -27.4% | [3] -15.7% | [4] 3.25% | [5] -12.9% | [6] -18%

Clc1nc(NCCc2ccccc2)c2ncn(-c3ccccc3)c2n1
inactive: [1] 52.9% | [2] 47.2% | [3] 34.1% | [4] 12.9% | [5] 68.2% | [6] 42.8%

c1ccc(OC2=NC3=S(S2)SC(Oc2ccccc2)=N3)cc1
inactive: [1] 43.2% | [2] -4.15% | [3] 56.7% | [4] 10.6% | [5] 12.5% | [6] -3.35%

CCOCc1cccc2ccccc12
inactive: [1] -13.6% | [2] -33.9% | [3] -14.9% | [4] 9% | [5] -6.55% | [6] -23.9%

CC(=C/c1ccccc1)/C=C1/NC(=S)NC1=O
inactive: [1] -25.6% | [2] -41.9% | [3] -16.4% | [4] -2.7% | [5] -23.4% | [6] -21.4%

c1ccc2[nH]c(CSc3nc4ccccc4s3)nc2c1
inactive: [1] 10.1% | [2] 17.2% | [3] 37.5% | [4] 33.6% | [5] -0.75% | [6] 28.6%

COC(=O)NC1C(OC(C)=O)C(OC(C)=O)C(COC(C)=O)OC1n1ccc(NC(C)=O)nc1=O (stereo unspecified)
inactive: [1] 8.65% | [2] 1.4% | [3] 5.9% | [4] 18.6% | [5] 0.15% | [6] 5.1%

CC(=O)Oc1ccc(CCC(=O)O)cc1
inactive: [1] 18.8% | [2] 12.6% | [3] 6.9% | [4] 57.9% | [5] 11.4% | [6] 20.9%

CCN(CC)c1c(C)c(-c2ccccc2)n[n+]([O-])c1-c1ccccc1
inactive: [1] 35.9% | [2] 24.1% | [3] 14.4% | [4] 1.85% | [5] 17.9% | [6] 24.8%

CCCC(=O)NC1CCc2cc(OC)c(OC)c(OC)c2-c2ccc(OC)c(=O)cc21 (stereo unspecified)
inactive: [1] 27.4% | [2] -40.5% | [3] 23.1% | [4] -0.9% | [5] 3.45% | [6] 3.2%

N#CCCC(C#N)(CCC#N)C(N)=O
inactive: [1] 11.9% | [2] -18% | [3] -2.6% | [4] -49.6% | [5] 5.2% | [6] 1.55%

O=C(NO)c1ccccc1
inactive: [1] 17.1% | [2] -29.6% | [3] 11.6% | [4] 21.8% | [5] -4% | [6] 27.8%

CN(C)Cc1ccccc1CC1(O)CCCC1
inactive: [1] 19.6% | [2] -2.75% | [3] -4.3% | [4] -10.1% | [5] 0.3% | [6] -12.5%

CCOC(=O)c1cccc(N)c1C(=O)OCCN(CC)CC
inactive: [1] 1.65% | [2] 0.15% | [3] -3.75% | [4] -25.2% | [5] 19.4% | [6] 3.55%

CC(=O)CC(C[N+](=O)[O-])c1ccccc1 (stereo unspecified)
inactive: [1] -4.7% | [2] -0.8% | [3] -4.65% | [4] -28.5% | [5] -21.6% | [6] -6.9%

CC(C)C1=CCC2C(=C1)CCC1C(C)(N=C=O)CCCC21C (stereo unspecified)
inactive: [1] -28.6% | [2] -10.1% | [3] -7.7% | [4] -51.8% | [5] 38.8% | [6] -4%

CC(C)(C)NC(=O)C(Br)c1ccccc1 (stereo unspecified)
inactive: [1] 0.05% | [2] 23.1% | [3] 33.8% | [4] -2.25% | [5] 54.1% | [6] 16%

COc1ccc(C=O)c(Cl)c1OC
inactive: [1] 26.8% | [2] 14.4% | [3] 0.95% | [4] 6.55% | [5] -7.85% | [6] -16.8%

COc1ccc(CCNS(=O)(=O)c2c(C)c(C)c(C)c(C)c2C)cc1OC
inactive: [1] -2.2% | [2] -20.6% | [3] 5.1% | [4] 21.1% | [5] 21.2% | [6] 6.8%

O=C1/C(=C/c2ccc(O)cc2)CCc2ccccc21
inactive: [1] -21.6% | [2] -6.35% | [3] -2.1% | [4] 2.75% | [5] 11.9% | [6] -34.2%

O=C1c2ccccc2C(=O)c2c3c(cc(NCCNCCO)c21)N(CCO)CCN3
inactive: [1] 29.4% | [2] 18.4% | [3] 33.8% | [4] 10.3% | [5] 34.8% | [6] 29.1%

CCOC(=O)c1nc2ccccc2c(=O)[nH]1
inactive: [1] -1.85% | [2] -5% | [3] 1.5% | [4] -32.9% | [5] -8.6% | [6] -2.5%

Cc1ccc(S(=O)(=O)OC2CSS(=O)CC2OS(=O)(=O)c2ccc(C)cc2)cc1 (stereo unspecified)
inactive: [1] 12.8% | [2] -3.15% | [3] 4.45% | [4] 19.1% | [5] -1.4% | [6] 21.1%

CC(=O)CC(=O)NCC1CCC(CNC(=O)CC(C)=O)CC1 (stereo unspecified)
inactive: [1] -26.6% | [2] -33% | [3] -13.9% | [4] -1.45% | [5] -54.3% | [6] -48.8%

CCN(CC)c1ccc2c(c1)C(=O)c1ccccc1-2
inactive: [1] -6.7% | [2] 27.6% | [3] 14.2% | [4] 15.8% | [5] 38.8% | [6] 30.6%
